A selection: hits, their analogues and other compounds. The true share with any hit is near 2.4%.
D2 ag-1 = D2 dopamine receptor (human) agonism; P14416; HEK293 T-REx D2 cells, calcium flux agonist mode; activation, % at 2 µM; 0.53% of 340,000 active;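 active = activation over 3 SD above normal in the single-dose calcium agonist read, cut at about 30% in these data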; note: 0% is about no effect
Target sequence (P14416 whole entry, looked up): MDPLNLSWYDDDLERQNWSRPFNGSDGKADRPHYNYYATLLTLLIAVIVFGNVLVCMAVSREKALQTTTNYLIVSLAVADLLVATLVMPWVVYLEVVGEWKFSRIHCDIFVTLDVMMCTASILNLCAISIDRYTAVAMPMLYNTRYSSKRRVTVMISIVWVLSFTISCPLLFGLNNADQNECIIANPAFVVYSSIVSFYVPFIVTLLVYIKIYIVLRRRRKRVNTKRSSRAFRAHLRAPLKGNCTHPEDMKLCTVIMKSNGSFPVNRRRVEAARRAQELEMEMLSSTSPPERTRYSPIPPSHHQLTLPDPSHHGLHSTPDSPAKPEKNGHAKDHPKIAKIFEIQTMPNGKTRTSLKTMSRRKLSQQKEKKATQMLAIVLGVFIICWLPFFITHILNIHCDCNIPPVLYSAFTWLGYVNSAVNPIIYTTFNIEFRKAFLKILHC
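Tetracycline-induced HEK293 Trex cells with D2 receptor force-coupled to calcium signaling, plated overnight at 30 C and loaded with no-wash calcium dye. Calcium flux read kinetically for 180 s after compound addition; responses flag agonists.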
D2 PAM-1 = positively modulates the human D2 dopamine receptor allosterically. 0.34% of 340,000 active. potentiation, % at 10 µM. P14416. AID 485347. HEK293 T-REx D2, calcium flux, EC20 dopamine potentiation;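 active = potentiation over 3 SD above the plate norm, cut at about 30% in these data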; note: 0% is about no effect
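Tetracycline-induced Hek293 Trex D2 cells, force-coupled to calcium, loaded with no-wash calcium dye. Compound added with 180 s kinetic read for agonism, then EC20 dopamine and a further 180 s read for potentiation.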
D2 ag-2 = activates the human D2 dopamine receptor; P14416; DiscoveRx PathHunter D2 beta-arrestin, luminescence, 90 min; 100% = 57 uM dopamine signal; activation, % (test concentration not listed); 0.084% of 360,000 active; in the data active = activation above about 40%; inconclusive = between about 15% and that limit
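Agonist mode: compounds alone added to overnight-plated D2 PathHunter cells for 90 min at 37 C, with 57 uM final dopamine (EC100) defining full response. Beta-arrestin recruitment detected by chemiluminescent reagent, read after 1 h at ambient temperature.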
D2 PAM-2 = human D2 receptor positive allosteric modulation; AID 624464; P14416; 0.23% of 360,000 active; DiscoveRx D2 beta-arrestin cells, luminescence, 90 min; 100% = 57 uM dopamine signal; potentiation, % (test concentration not listed); in the data active = potentiation above about 50%; inconclusive = mostly about 30% to 49%
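PathHunter beta-arrestin assay in DiscoveRx D2 cells. Compounds were added with an EC20 of dopamine (50 nM final) for 90 min at 37 deg C. Luminescence was read 1 h after detection reagent, with 57 uM dopamine as the EC100 control.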
D2 antagonist = D2 dopamine receptor (human) antagonism; HEK293 TREx D2 cells, calcium flux, dopamine EC80; 2% of 340,000 active; AID 485344; inhibition, % at 10 µM; in the data active = inhibition above about 30%; inactive = below that, where a call was filed; note: 0% is about no effect
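Tetracycline-induced HEK293 T-REx cells expressing D2 force-coupled to calcium signalling were dye-loaded, exposed to compound for 180 s, then challenged with an EC80 of dopamine; calcium flux was followed kinetically for a further 180 s.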
* hit, by the source's call; ? = inconclusive; nt = no result shown; ! = not confirmed by another sample.

SMILES | D2 ag-1 | D2 PAM-1 | D2 ag-2 | D2 PAM-2 | D2 antagonist
COC(C[C@H](O)C[C@H](O)[C@H](C)OCc1ccccc1)OC | -1 | 12 | -3 | -4 | 38*
CCCC(C)c1nnc(NC(=O)CCS(=O)(=O)Cc2ccccc2)s1 (configuration not stated) | 0 | -9 | -8 | -7 | -15
O=C(Oc1ccc(Cl)c2cccnc12)N1CCCCC1 | 0 | -2 | 2 | -2 | 8
COC(=O)c1cc(C(=O)N2CCN(c3cccc(Cl)c3)CC2)cc([N+](=O)[O-])c1 | 0 | -4 | 12 | 17 | 30*
CCOC(=O)c1cnn(CCOC(=O)Cc2cccs2)c1NC(=O)Cc1cccs1 | 0 | 2 | -3 | -4 | 34*
COc1ccc(-n2nc(C(=O)NCCc3ccc(OC)c(OC)c3)c3c4ccccc4n(C)c3c2=O)cc1 | -1 | 7 | nt | nt | nt
CCOC(=O)c1sc2ccccc2c1S(=O)(=O)Nc1c(C)cccc1C | 2 | 3 | nt | nt | nt
O=C(NCc1ccccc1Cl)c1cc(-c2ccccc2)n[nH]1 | -1 | 4 | nt | nt | nt
COC(C[C@@H](O)CC(=O)[C@@H](C)OCc1ccccc1)OC | 0 | 9 | -3 | -3 | 7
COc1ccccc1CN1CCCC(N2CCN(c3ccccc3OC)CC2)C1 (configuration not stated) | 1 | -14 | -3 | -3 | -6
COc1cccc(/C=C2\N=C(C3CCCCC3)OC2=O)c1OC | 0 | 45* | 0 | -4 | 2
COc1ccc(-n2c(=O)c3c4c(sc3n(CC(=O)N3CCCCC3C)c2=O)CCC4)c(OC)c1 (configuration not stated) | 0 | 7 | nt | nt | nt
Cc1cccc(C)c1OCC1CNC(=O)O1 (configuration not stated) | 0 | 3 | 0 | 0 | 36*
CC1(C)C(=O)Nc2ccccc2N1C(=O)COC(=O)C1CCCCC1 | 1 | 0 | 3 | -24 | -9
N#C/C(=C\c1ccc(O)c([N+](=O)[O-])c1)C(=O)NCc1ccccc1 | -1 | 4 | -6 | -23 | 4
O=C(COC(=O)c1cc[n+]([O-])cc1)Nc1ccc(SC(F)F)cc1 | 1 | -5 | -1 | 0 | 31*
c1ccc2c(c1)ncn2CCn1cnc2ccccc21 | -1 | -3 | -4 | -12 | -16
COc1cccc(C2CC(c3ccc(Cl)cc3Cl)n3nc(N)nc3N2)c1 (configuration not stated) | 0 | 15 | 6 | -4 | 0
O=C(COc1cccc2cccnc12)Nc1ccccc1N1CCOCC1 | 0 | nt | 2 | 8 | 30*
Cc1cc(-c2ccc(S(=O)(=O)NCc3ccccc3Cl)s2)on1 | 0 | 8 | nt | nt | nt
CCn1c(SCc2ccccc2C)nc(=O)c2c(C(=O)OC)cc(C3CC3)nc21 | nt | 6 | nt | nt | nt
Nc1nc(Nc2ccccc2)sc1C(=O)c1ccccc1 | 12 | 5 | 0 | -7 | -8
Cc1cccc(C(=O)O/N=C(\N)c2cccc([N+](=O)[O-])c2)c1 | 1 | 0 | 15 | 20 | -2
CCOC(=O)C1=C(O)C(=O)N(c2ccccc2)C1c1cccc([N+](=O)[O-])c1 (configuration not stated) | 0 | -3 | 0 | -13 | 33*
Cc1ccc(N=c2c([N+](=O)[O-])nn(-c3ccc4c(c3)OCCO4)n2O)cc1F | 0 | 0 | ? | 58* | 2
SMILES | D2 ag-1 | D2 PAM-1 | D2 ag-2 | D2 PAM-2 | D2 antagonist
Cc1ccc2c(c1)c1c(c(=O)n(-c3cccc(Cl)c3)c(=O)n1CC(=O)N1CCCC1)n2C | 1 | 2 | nt | nt | nt
Fc1ccc(C(c2ccc(F)cc2)N2CCN(C/C=C/c3ccccc3)CC2)cc1 | -1 | -25 | -2 | -30 | 65*
Cc1ccc(OCCCCN2CCC(C)CC2)c(Br)c1 | 0 | -21 | -8 | -39 | 107*
CCOC(=O)c1ccc(NC(=O)CC2C(=O)N(c3ccc(F)cc3)C(=O)N2Cc2cccnc2)cc1 (configuration not stated) | 0 | 2 | nt | nt | nt
CCOC(=O)c1c(C)[nH]c(C)c1S(=O)(=O)NCC1CCN(Cc2ccccc2OC)CC1 | -1 | -24 | -6 | -30 | 33*
O=C(CCCn1c(=O)c2cccn2c2cccnc21)NCc1ccccc1Br | 0 | -1 | nt | nt | nt
O=c1onc(-c2ccc(Cl)cc2Cl)n1-c1cccnc1 | 0 | 12 | 60* | 59* | 5
O=C(NC1CC1)C1CCN(S(=O)(=O)c2ccc(Cl)cc2)CC1 | 0 | 6 | 1 | -5 | 32*
COC1CCCN(C(=O)c2ccc3oc(Cc4ccc(Cl)cc4)nc3c2)C1 (configuration not stated) | -1 | -9 | -1 | 7 | 31*
COc1ccc(NC2=C(C(C)=O)C(c3ccc(OC)cc3)C(C(C)=O)C(C)(O)C2)cc1 (configuration not stated) | 0 | 14 | 5 | -4 | 6
c1ccc(Cc2ccc(OCCN3CCOCC3)cc2)cc1 | 0 | -1 | 5 | -13 | 11
NS(=O)(=O)c1ccc(CCNC(=O)COc2ccc3c4c(c(=O)oc3c2)CCC4)cc1 | 0 | 40* | -1 | -14 | 5
CCOc1cc2[nH]c(=O)n(CCC(=O)NCCc3ccc(OC)c(OC)c3)c(=O)c2cc1OCC | 0 | 35* | -1 | 7 | -3
CCN(CC)S(=O)(=O)c1ccc2c(c1)N(CC(=O)NCCc1ccc(OC)c(OC)c1)C(=O)CO2 | 1 | -11 | nt | nt | nt
C=CCC1=C/C(=C\c2c(N)n3nc(CC(=O)N4CCCC4)sc3nc2=O)C=C(OC)C1=O | 40* | -5 | -5 | -2 | 2
COc1ccc(-c2nc(CSCC(=O)N3CCN(C)CC3)c(C)o2)cc1OC | 1 | -2 | -3 | -1 | 40*
CCCN1CCCc2cc(CN(CCCN3CCOCC3)C(=O)Nc3ccc(CC)cc3)ccc21 | 0 | 0 | nt | nt | nt
Cc1ccc(C2CC2/C(=N/O)c2ccc(F)cc2)cc1 (configuration not stated) | 0 | -7 | 1 | 11 | 34*
Cn1c(N2CCOCC2)c(/C=N/OC(=O)c2ccc(F)cc2)c2ccccc21 | 0 | 12 | ? | 141* | -5
CC1(C)CC(=O)c2sc(NC(=O)C(C)(C)C)nc2C1 | 0 | 21 | -1 | 0 | -9
O=C(NNC(=O)C1CCN(S(=O)(=O)c2cccc(C(F)(F)F)c2)CC1)C1CC1 | 0 | -3 | 1 | 3 | 4
Cc1cc(C)cc(NC(=O)Nc2ccc(-n3ccc(C(F)(F)F)n3)cc2)c1 | 2 | -13 | 5 | -7 | 11

From PubChem BioAssay
